# Most compounds without a hit are left out; they make up all but 0.9% or so of the library.
# SRC3 TRFRET art: flags TR-FRET format artefacts in PPARgamma SRC-3 recruitment agonist screen | TR-FRET artefact counter-screen, PPARgamma/SRC-3 format; active compounds read high | TR-FRET ratio at 8 µM | hit rate 0.39% among 99,000 | AID 1048; in the data active = TR-FRET ratio above about 2000
# SRC2 TRFRET art: flags TR-FRET format artefacts in PPARgamma SRC-2 recruitment agonist screen; TR-FRET artefact counter-screen; active compounds read high; TR-FRET ratio at 8 µM; hit rate 0.4% among 200,000; in the data active = TR-FRET ratio above about 2000
# SRC1 TRFRET art: TR-FRET artefact, counter-screen to PPARgamma/SRC-1 agonist assay | TR-FRET detection artefact counter-screen, emission ratio; active compounds read high | TR-FRET ratio at 8 µM | hit rate 0.34% among 99,000 | AID 1051; in the data active = TR-FRET ratio above about 2300
# PPARg SRC-1 ag: agonists of human PPARgamma SRC-1 coactivator recruitment. activation, % at 8 µM. hit rate 0.41% among 200,000. PPARgamma-SRC-1 coactivator recruitment biochemical assay. P37231. AID 631; in the data active = activation above about 19%;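 note: 0% = DMSO and 100% = reference agonist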
# PPARg SRC2 recr: agonists of SRC-2 recruitment by human PPARgamma. activation, % at 8 µM. hit rate 0.34% among 200,000. P37231. PPARgamma LBD-SRC-2 recruitment, biochemical. AID 1032;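 note: 0% = vehicle and 100% = reference agonist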
# PPARg SRC-3 ag: PPARgamma-driven SRC-3 recruitment agonism; P37231; biochemical PPARgamma/SRC-3 coactivator recruitment assay; activation, % at 8 µM; hit rate 0.26% among 200,000; in the data active = activation above about 23%;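 note: 0% = DMSO and 100% = reference agonist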
# PPARg SRC2 ag: confirmation of agonists of SRC-2 recruitment by human PPARgamma; shares compounds with PPARg SRC-3 ag; biochemical SRC-2 recruitment by PPARgamma; activation, % at 8 µM; hit rate 52% among 790; AID 1297;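 note: 0% = vehicle alone and 100% = reference agonist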
# PPARg SRC1 ag: human PPARgamma SRC-1 recruitment agonism, confirmation; hit rate 43% among 790; AID 1300; shares compounds with PPARg SRC-3 ag; activation, % at 8 µM; PPARgamma–SRC-1 coactivator recruitment biochemical assay; in the data active = activation above about 20%;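 note: 0% = vehicle wells and 100% = reference agonist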
# PPARg SRC3 conf: human PPARgamma SRC-3 recruitment agonism, confirmation; shares compounds with PPARg SRC-3 ag; biochemical PPARgamma-SRC-3 coactivator recruitment, agonist mode; activation, % at 8 µM; hit rate 29% among 790; AID 1301; in the data active = activation above about 24%;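 note: 0% = vehicle wells and 100% = reference agonist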
# Starred values were filed as active, the others as inactive; / = no result shown. Cut-off read from the data, not from the text of the source, unless noted: active = activation above about 22%; inactive = the rest.
SMILES,SRC3 TRFRET art,SRC2 TRFRET art,SRC1 TRFRET art,PPARg SRC-1 ag,PPARg SRC2 recr,PPARg SRC-3 ag,PPARg SRC2 ag,PPARg SRC1 ag,PPARg SRC3 conf
CCCC1O[C@@H]2CC3C4CCC5=CC(=O)C=C[C@]5(C)C4C(OC(C)=O)C[C@]3(C)[C@]2(C(=O)COC(C)=O)O1 (stereo not given in full),/,1573,/,60*,38*,47*,42*,49*,48*
O=C(Nc1nc(-c2nc3ccccc3s2)cs1)c1ccc(S(=O)(=O)N2CCOCC2)cc1,/,1954,/,1,8,-3,/,/,/
Cc1cc(N2C(=O)C(O)=C(C(=O)c3ccco3)C2c2ccc(O)cc2)no1 (stereo not given),/,1340,/,0,8,-11,/,/,/
Cc1nn(C)c(C)c1NC(=O)CSc1nc(-c2ccccc2Cl)nc2c1cnn2-c1ccccc1,/,1882,/,19*,-2,14,4,-2,-2
O=C(O)c1cc(-c2ccc(Cl)s2)nc2ccccc12,2388*,2455*,3037*,37*,39*,22,50*,35*,33*
N#Cc1c(N)nc2c3c(sc(=N)c2c1N)NC(=O)CC3c1ccccc1 (stereo not given),/,2053*,/,27*,20,26*,5,5,8
CCCCNc1c(N)n(CCCC)c(=O)[nH]c1=O,1504,1447,1683,-12,-11,0,/,/,/
Cc1ccc(-c2nnc(NC3CCCCC3)c3ccccc23)cc1S(=O)(=O)N1CCN(C)CC1,/,1505,/,2,5,-1,/,/,/
Cc1cccc(-c2ccc(C=Nc3c(C)n(C)n(-c4ccccc4)c3=O)o2)c1,/,1999*,/,23*,30*,39*,20,18,14
Cc1ccc(C)c(NC(=O)C2=CCN(S(=O)(=O)c3ccc(F)cc3)CC2)c1,1514,1325,1649,-9,-2,1,/,/,/
O=c1c(Cc2ccc(Cl)cc2Cl)c(O)ccn1CCCN1CCOCC1,1462,1668,1632,0,3,1,/,/,/
CC(=O)CSc1nc(-c2cccs2)c(C#N)c(=O)[nH]1,2268*,2150*,2767*,16,26*,17,31*,20*,20
Cc1ccc2[nH]c(C)cc(=S)c2c1,2534*,2363*,2798*,26*,38*,22,4,7,5
CCN(CC)CC(C)CNC(=O)CN1C(=O)CSc2ccc(S(=O)(=O)N3CCOCC3)cc21 (stereo not given),1647,1690,1943,0,4,-5,/,/,/
O=C(O)CCc1ccc(-c2ccc(Br)cc2)o1,/,2456*,/,28*,42*,62*,26*,16,20
Cn1c(=S)[nH]c2scc(-c3cccs3)c2c1=O,2495*,2702*,3197*,50*,42*,27*,57*,41*,37*
Cc1cc(-c2ccc(Br)s2)nc(-n2cccc2)n1,2617*,2162*,2540*,26*,25*,24*,42*,29*,26*
CC(Sc1cnc2ccccc2n1)C(=O)O (stereo not given),/,1899,/,12,26*,21,6,-1,6
Cc1nc2scc(-c3ccccc3)c2c(=O)n1N=C1C=CC(=O)C=C1,1556,1437,1523,39*,26*,35*,39*,38*,31*
Cc1ccc(-c2cc(C(=O)N(C)Cc3cnn(C)c3C)c3cc(Br)ccc3n2)cc1,2046,1910,1935,7,6,10,/,/,/
O=C(O)COc1ccc2nsnc2c1Cl,/,2267*,/,38*,37*,50*,46*,42*,27*
C[C@H]1CC[C@H]2C(=O)N3[C@H](c4ccccc4Br)[C@@H](C)CC[C@H]3C(=O)N2[C@@H]1c1ccccc1Br,1601,1377,1684,-8,0,3,/,/,/
CS(=O)(=O)Nc1ccccc1C(=O)NCc1ccco1,/,1638,/,1,20,26*,7,4,5
Cc1nn(Cc2ccccc2Cl)c(C)c1C(=O)NCCN1C(=O)S/C(=C\c2ccccc2)C1=O,1547,1519,1779,23*,18,23*,6,22*,14
CC1=NOC(=O)/C1=C\c1ccc(-c2ccccc2Br)o1,3608*,3893*,4294*,82*,118*,51*,79*,61*,58*
SMILES,SRC3 TRFRET art,SRC2 TRFRET art,SRC1 TRFRET art,PPARg SRC-1 ag,PPARg SRC2 recr,PPARg SRC-3 ag,PPARg SRC2 ag,PPARg SRC1 ag,PPARg SRC3 conf
CC/C(=N\NC(=S)Nc1cc(C)ccc1C)c1ccc(OC(F)F)cc1,1669,1657,2143,2,6,5,/,/,/
CCc1nnc(NS(=O)(=O)c2ccc(N/C=C\C(=O)c3cccc4ccccc34)cc2)s1,1728,1761,1902,23*,24*,48*,23*,22*,41*
Fc1cccc(NC(=S)NNc2c3ccccc3nc3ccccc23)c1,2517*,2526*,3530*,45*,53*,21,3,4,1
Cc1cccc(-n2c(-c3ccco3)n[nH]c2=S)c1,2283*,2124*,2623*,25*,28*,23*,35*,25*,26*
CC(C)OC(=O)c1cccnc1N1CCN(c2cccc(Cl)c2)CC1,1498,1619,2086,11,5,4,/,/,/
O=C(N/N=C/c1sc(N2CCOCC2)nc1-c1ccccc1)c1ccccc1O,1407,1451,1582,1,-1,-5,/,/,/
Cc1[nH][nH]c(=O)c1C=NCc1ccc(Cl)cc1,1548,1652,1602,1,-5,-2,/,/,/
C#CCn1cc(/C=N/Nc2nc3ccccc3[nH]2)c2ccccc21,1807,1820,2389*,15,30*,13,7,11,8
Cc1[nH]c2ccccc2c1/C=N/Nc1nncn1N,1704,1675,1975,4,9,6,/,/,/
CCN(CC)C(=O)CSc1nc(OC)cc(=O)[nH]1,1632,1489,1590,1,8,5,/,/,/
Oc1c(Br)cc(C=Nc2ccc3nc(-c4ccccc4)[nH]c3c2)c(O)c1Br,1961,1907,1998,22*,12,12,15,15,9
CCCC(=O)C1=C(O)C(C(=O)OC)C(C)(C)CC1=Nc1ccc(N)cc1 (stereo not given),/,1498,/,5,2,1,/,/,/
Nc1ccc(O)c2c1C(=O)c1ccccc1C2=O,2307*,2073*,2546*,24*,32*,21,17,11,10
CN1CCN(C(=O)CSc2cc(=O)n(C)c3ccccc23)CC1,2760*,2614*,2594*,34*,38*,20,29*,17,19
CCOC(=O)C1=C(C)OC(N)=C(C#N)C1c1cc(C)sc1C (stereo not given),/,1603,/,-6,4,-6,/,/,/
CC(Nc1ccc(Br)cn1)c1cc(Cl)ccc1O (stereo not given),/,1617,/,78*,37*,52*,33*,51*,41*
Nc1c(C(=O)Nc2ccccc2)sc2nc3c(c(-c4ccco4)c12)CCC3,/,1681,/,6,10,14,/,/,/
CC(C)CC(c1nnnn1C(C)C)N1CCN(c2ccccc2)CC1 (stereo not given),/,1539,/,9,-15,8,/,/,/
NCCCNc1ccc([N+](=O)[O-])cc1C(F)(F)F,1544,1471,1568,-1,2,7,/,/,/

# High-throughput results as filed in PubChem BioAssay.
